Measured values from PubChem BioAssay (NCATS).
Results filed as inconclusive are left out. The source made the active and inactive calls. The call rests on the fitted dose curve; in most records, active means well fitted inhibition curve with a large enough effect; inconclusive means small, poorly fitted or top-dose-only effect; inactive means flat fitted curve, though single readings scatter.

Assays:
Test in all cases: qHTS profiling for inhibitors of Plasmodium falciparum proliferation (AID 504749); further: nearly all actives have a fitted effect of over 60% in size
Details in all cases: P. falciparum in erythrocytes, SYBR Green DNA, 72 h; series mostly up to 28.7 µM
[1] = test system: ATS189
How it was run: (§1)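 Readout was DNA-dye fluorescence from lysed cultures, ex 485/em 535 nm. Parasitized red cells had grown 72 h with compound; data scaled between 0.29 uM artemisinin and DMSO wells and corrected using vehicle-only plates.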

[2] = test system: ATS95
How it was run: as §1

[3] = test system: C2A
How it was run: as §1

[4] = test system: CP185
How it was run: as §1

[5] = test system: CP191
How it was run: as §1

[6] = test system: CP192
How it was run: as §1

[7] = test system: CP194
How it was run: as §1

[8] = test system: CP201
How it was run: as §1

[9] = test system: CP203
How it was run: as §1

[10] = test system: CP211
How it was run: as §1

[11] = test system: CP215
How it was run: as §1

[12] = test system: CP217
How it was run: as §1

[13] = test system: CP237
How it was run: as §1

[14] = test system: CP238
How it was run: as §1

[15] = test system: CP247
How it was run: as §1

[16] = test system: CP250
How it was run: as §1

[17] = test system: CP252
How it was run: as §1

[18] = test system: CP256
How it was run: as §1

[19] = test system: CP260
How it was run: as §1

[20] = test system: CP262
How it was run: as §1

Measured: Potency
Potency means the concentration at half of the fitted maximal effect.

CNC[C@@H](O)[C@@H](O)[C@H](O)[C@H](O)CO
inactive: all assays above

C[C@]12CCC(=O)C=C1CC[C@@H]1[C@H]2[C@@H](O)C[C@@]2(C)[C@H]1CC[C@]2(O)C(=O)CO
inactive: all assays above

CN(C)C(=O)COC(=O)Cc1ccc(OC(=O)c2ccc(N=C(N)N)cc2)cc1
not listed: [11]
inactive: all other assays above

C[Se]CCC(N)C(=O)O (stereo not drawn)
not listed: [11] | [18]
inactive: all other assays above

O=C(O)CCNC(=O)c1ccc(N=Nc2ccc(O)c(C(=O)O)c2)cc1
inactive: all assays above

CCCCc1ccc2nc(NC(=O)OC)[nH]c2c1
inactive: all assays above

Cc1cc2c(s1)Nc1ccccc1N=C2N1CCN(C)CC1
inactive: all assays above

COC(=O)C1=C(C)NC(C)=C(C(=O)OCCCN2CCC(c3ccccc3)(c3ccccc3)CC2)C1c1cccc([N+](=O)[O-])c1 (stereo not drawn)
active: [1] 4.47 µM | [2] 5.01 µM | [3] 3.98 µM | [4] 7.08 µM | [5] 4.47 µM | [7] 5.36 µM | [8] 9.53 µM | [9] 9.53 µM | [10] 6.01 µM | [11] 6.75 µM | [12] 3.55 µM | [13] 2.82 µM | [14] 8.91 µM | [15] 6.31 µM | [16] 7.08 µM | [17] 5.01 µM | [18] 7.08 µM | [19] 2.82 µM | [20] 6.01 µM

CC(S)C(=O)NCC(=O)O (stereo not drawn)
inactive: all assays above

O=c1oc2cc(O)ccc2s1
not listed: [16]
inactive: all other assays above

CCOC(=O)c1c(C)n(C)c2ccc(O)cc12
not listed: [10]
inactive: all other assays above

Oc1ccc(OCc2ccccc2)cc1
not listed: [9] | [20]
inactive: all other assays above

Cc1ncc([N+](=O)[O-])n1CC(C)O (stereo not drawn)
not listed: [19]
inactive: all other assays above

Nc1ccn([C@@H]2O[C@H](CO)[C@@H](O)C2O)c(=O)n1 (stereo partly drawn)
inactive: all assays above

CCCCCCCCCCCCCCCCCCCCCCO
not listed: [7]
inactive: all other assays above

Cc1cc2cc3c(C)cc(=O)oc3c(C)c2o1
inactive: all assays above

C[C@H](Cn1cnc2c(N)ncnc21)OCP(=O)(O)O
not listed: [19]
inactive: all other assays above

O=C(NCCO[N+](=O)[O-])c1cccnc1
inactive: all assays above

CCN(CC)CCOc1ccc(Cc2ccccc2)cc1
not listed: [15] | [19]
inactive: all other assays above

C=C(c1ccc(C(=O)O)cc1)c1cc2c(cc1C)C(C)(C)CCC2(C)C
not listed: [19]
inactive: all other assays above

Nc1cccc2c1CN(C1CCC(=O)NC1=O)C2=O (stereo not drawn)
inactive: all assays above

Nc1cc(C(Cl)=C(Cl)Cl)c(S(N)(=O)=O)cc1S(N)(=O)=O
inactive: all assays above

CCOc1cc(CC(=O)N[C@@H](CC(C)C)c2ccccc2N2CCCCC2)ccc1C(=O)O
inactive: all assays above

NNc1nncc2ccccc12
active: [1] 3.55 µM | [5] 3.55 µM
not listed: [9] | [11] | [13] | [15] | [16] | [18] | [19]
inactive: all other assays above

Cc1nc2n(c(=O)c1CCN1CCC(c3noc4cc(F)ccc34)CC1)CCCC2
not listed: [13] | [19]
inactive: all other assays above

O=C1c2ccccc2-c2n[nH]c3cccc1c23
not listed: [11]
inactive: all other assays above

CNC[C@H](O)c1ccc(O)c(O)c1
not listed: [11]
inactive: all other assays above

COc1ccc2cc([C@H](C)C(=O)O)ccc2c1
not listed: [13] | [19]
inactive: all other assays above
